Among the data in PubChem BioAssay (EPA / NIEHS) are outcome and AC50 values, retold here.

Records with an inconclusive call do not appear. The source made the active and inactive calls. The calls were made as follows: active = hit-call score of the fitted dose curve at least 0.9, where 1 is the maximum; inconclusive = response in the unintended direction; inactive = score below 0.9.

The target in test [1] is human Ephrin type-B Receptor 2 (EphB2), EPHB2 (gene 2048) (UniProt P29323). Kind of test: NVS_ENZ_hEphB2: NovaScreen (NVS) Enzymatic Assay for human Ephrin type-B Receptor 2 (EphB2) (AID 2283156). Put shortly:
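Recombinant kinase with fluorescent substrate, product separated by electrophoretic mobility shift, read 1 h after dosing. Duplicate 25 uM screen, then singleton concentration-response to 50 uM max; loss of signal versus DMSO.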

Test [2] addresses human Ephrin type-A Receptor 1 (EphA1), EPHA1 (gene 2041) (UniProt P21709). Put plainly: NVS_ENZ_hEphA1: NovaScreen (NVS) Enzymatic Assay for human Ephrin type-A Receptor 1 (EphA1) (AID 2283158).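 Also: activity is signal loss versus DMSO meaning EphA1 kinase inhibition.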 Put shortly:
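Biochemical kinase assay run cell-free; 1 h incubation; readout is fluorescence with mobility-shift separation of product. Concentration-response up to 50 uM for actives from a 25 uM screen.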

Test [3] addresses human LYN Proto-Oncogene, Src family Tyrosine Kinase (LynA), LYN (gene 4067) (UniProt P07948). Put plainly: NVS_ENZ_hLynA: NovaScreen (NVS) Enzymatic Assay for human LYN Proto-Oncogene, Src family Tyrosine Kinase (LynA) (AID 2283173). Put shortly:
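Recombinant kinase with fluorescent substrate; product separated from substrate by electrophoretic mobility shift and read 1 h after dosing. Duplicate screen at 25 uM, then concentration-response up to 50 uM; activity scored as signal loss against DMSO.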

Test [4] has as its target Histone deacetylase 3 (Homo sapiens) (UniProt O15379). Put plainly: NVS_ENZ_hHDAC3: NovaScreen (NVS) Enzymatic Assay for human Histone Deacetylase 3 (HDAC3) (AID 2283163). The protocol:
NVS_ENZ_hHDAC3 is a biochemical, single-readout assay that uses extracted gene-proteins in a cell-free assay. Measurements were taken 1 hour after chemical dosing in a 384-well plate.NVS_ENZ_hHDAC3 is one of one assay component(s) measured or calculated from the NVS_ENZ_hHDAC3 assay. It is designed to make measurements of enzyme activity, a form of enzyme reporter, as detected with fluorescence intensity signals by Fluorescence and electrophoretic mobility shift technology.Data from the assay component NVS_ENZ_hHDAC3 was analyzed into 1 assay endpoint. This assay endpoint, NVS_ENZ_hHDAC3, was analyzed in the positive analysis fitting direction relative to DMSO as the negative control and baseline of activity. Using a type of enzyme reporter, loss-of-signal activity can be used to understand changes in the enzymatic activity as they relate to the gene HDAC3. Furthermore, this assay endpoint can be referred to as a primary readout, because this assay has produced multiple assay endpoints where this one serves a enzymatic activity function. To generalize the intended target to other relatable targets, this assay endpoint is annotated to the hydrolase intended target family, where the subfamily is histone deacetylase. […]

The target in test [5] is Glycogen synthase kinase-3 beta (Homo sapiens) (UniProt P49841). Kind of test: NVS_ENZ_hGSK3b: NovaScreen (NVS) Enzymatic Assay for human Glycogen Synthase Kinase-3 beta (GSK3b) (AID 2283165). Put shortly:
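Recombinant enzyme with specific fluorescent substrate, 1 h, product separated by electrophoretic mobility shift. Primary duplicate screen at 25 uM; actives (e.g. 30% inhibition) followed in singleton concentration-response to 50 uM. Signal loss fitted versus DMSO.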

In test [6] the target is human Fibroblast Growth Factor Receptor 1 (FGFR1), FGFR1 (gene 2260) (UniProt P11362). Kind of test: NVS_ENZ_hFGFR1: NovaScreen (NVS) Enzymatic Assay for human Fibroblast Growth Factor Receptor 1 (FGFR1) (AID 2283159). A digest of the protocol:
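Cell-free recombinant kinase with fluorescent substrate, product separated by electrophoretic mobility shift; read 1 hour after dosing, loss of signal relative to DMSO. Initial screen in duplicate at 25 uM, actives followed in concentration series.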

Test [7] deals with Protein deacetylase HDAC6 (Homo sapiens) (UniProt Q9UBN7). Kind of test: NVS_ENZ_hHDAC6: NovaScreen (NVS) Enzymatic Assay for human Histone Deacetylase 6 (HDAC6) (AID 2283164). Put shortly:
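Recombinant human HDAC6 with fluorescent substrate, 1 h; product separated from substrate by electrophoretic mobility shift. Primary screen in duplicate at 25 uM; actives retested singly in concentration-response up to 50 uM, fitted relative to DMSO.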

The target of test [8] is human Janus Kinase 2 (Jak2), JAK2 (gene 3717) (UniProt O60674). Put plainly: NVS_ENZ_hJak2: NovaScreen (NVS) Enzymatic Assay for human Janus Kinase 2 (Jak2) (AID 2283169). A digest of the protocol:
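Cell-free recombinant human JAK2 enzyme activity assay, fluorescence/electrophoretic mobility shift read 1 h after dosing. Screened in duplicate at 25 uM, then concentration-response up to 50 uM; activity as signal loss relative to DMSO.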

human Ephrin type-A Receptor 1 (EphA1), EPHA1 (gene 2041), sequence (P21709 whole entry, looked up): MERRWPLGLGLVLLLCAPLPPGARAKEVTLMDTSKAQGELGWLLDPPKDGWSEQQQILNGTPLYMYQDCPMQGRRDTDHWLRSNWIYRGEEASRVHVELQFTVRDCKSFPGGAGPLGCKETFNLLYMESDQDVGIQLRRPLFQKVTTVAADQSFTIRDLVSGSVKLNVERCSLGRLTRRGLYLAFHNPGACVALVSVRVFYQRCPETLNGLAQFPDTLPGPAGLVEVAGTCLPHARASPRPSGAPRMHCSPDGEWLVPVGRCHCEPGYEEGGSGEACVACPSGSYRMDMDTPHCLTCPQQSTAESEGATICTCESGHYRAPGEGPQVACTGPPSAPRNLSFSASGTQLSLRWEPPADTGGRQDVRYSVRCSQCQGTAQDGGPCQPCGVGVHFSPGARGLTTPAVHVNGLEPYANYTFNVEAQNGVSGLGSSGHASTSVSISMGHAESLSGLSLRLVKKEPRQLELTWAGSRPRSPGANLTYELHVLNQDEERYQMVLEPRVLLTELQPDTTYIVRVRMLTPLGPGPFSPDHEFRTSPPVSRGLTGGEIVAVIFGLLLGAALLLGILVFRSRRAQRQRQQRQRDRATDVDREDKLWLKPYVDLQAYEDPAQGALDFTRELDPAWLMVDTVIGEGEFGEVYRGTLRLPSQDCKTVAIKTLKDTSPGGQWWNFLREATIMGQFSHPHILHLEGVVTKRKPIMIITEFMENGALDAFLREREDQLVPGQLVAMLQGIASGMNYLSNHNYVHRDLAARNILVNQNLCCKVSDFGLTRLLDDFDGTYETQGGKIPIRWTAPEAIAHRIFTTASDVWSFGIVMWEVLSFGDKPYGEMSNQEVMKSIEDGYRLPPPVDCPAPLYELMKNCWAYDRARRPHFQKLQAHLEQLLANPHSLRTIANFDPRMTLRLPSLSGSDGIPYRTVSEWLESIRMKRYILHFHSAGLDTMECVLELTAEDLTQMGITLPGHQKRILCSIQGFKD
Protein deacetylase HDAC6 (Homo sapiens), sequence (Q9UBN7 whole entry, looked up): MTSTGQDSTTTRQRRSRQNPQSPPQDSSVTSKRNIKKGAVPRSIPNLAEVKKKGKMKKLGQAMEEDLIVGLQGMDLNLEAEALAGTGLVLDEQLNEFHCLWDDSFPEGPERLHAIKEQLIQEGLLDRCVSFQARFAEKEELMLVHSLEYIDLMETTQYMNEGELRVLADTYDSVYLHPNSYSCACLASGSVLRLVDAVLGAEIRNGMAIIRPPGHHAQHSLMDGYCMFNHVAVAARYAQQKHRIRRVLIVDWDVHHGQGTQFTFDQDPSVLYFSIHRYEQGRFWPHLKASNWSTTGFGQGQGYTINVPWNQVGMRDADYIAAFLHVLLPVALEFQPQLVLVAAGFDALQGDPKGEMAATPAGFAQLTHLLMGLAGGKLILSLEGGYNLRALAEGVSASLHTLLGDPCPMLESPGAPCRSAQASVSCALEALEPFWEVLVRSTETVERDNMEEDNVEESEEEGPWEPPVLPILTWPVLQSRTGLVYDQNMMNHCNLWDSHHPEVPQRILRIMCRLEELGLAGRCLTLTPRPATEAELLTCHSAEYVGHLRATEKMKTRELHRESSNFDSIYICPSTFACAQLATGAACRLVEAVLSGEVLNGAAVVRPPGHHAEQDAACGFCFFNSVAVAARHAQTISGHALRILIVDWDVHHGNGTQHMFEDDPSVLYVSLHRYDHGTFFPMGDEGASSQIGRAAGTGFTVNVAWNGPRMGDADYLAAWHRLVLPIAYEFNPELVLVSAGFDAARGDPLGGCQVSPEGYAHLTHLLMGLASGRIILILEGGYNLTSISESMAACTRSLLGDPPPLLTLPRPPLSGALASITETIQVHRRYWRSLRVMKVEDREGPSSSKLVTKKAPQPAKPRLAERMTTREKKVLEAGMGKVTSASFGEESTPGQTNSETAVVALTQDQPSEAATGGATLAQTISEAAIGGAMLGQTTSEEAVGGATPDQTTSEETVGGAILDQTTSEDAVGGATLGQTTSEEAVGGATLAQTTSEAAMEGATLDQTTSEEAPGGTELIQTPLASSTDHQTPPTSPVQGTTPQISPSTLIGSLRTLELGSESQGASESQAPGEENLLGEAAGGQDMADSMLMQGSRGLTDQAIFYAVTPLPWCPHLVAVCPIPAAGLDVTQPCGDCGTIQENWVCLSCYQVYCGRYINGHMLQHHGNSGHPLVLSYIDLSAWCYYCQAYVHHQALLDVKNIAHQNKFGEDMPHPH
Glycogen synthase kinase-3 beta (Homo sapiens), sequence (P49841 whole entry, looked up): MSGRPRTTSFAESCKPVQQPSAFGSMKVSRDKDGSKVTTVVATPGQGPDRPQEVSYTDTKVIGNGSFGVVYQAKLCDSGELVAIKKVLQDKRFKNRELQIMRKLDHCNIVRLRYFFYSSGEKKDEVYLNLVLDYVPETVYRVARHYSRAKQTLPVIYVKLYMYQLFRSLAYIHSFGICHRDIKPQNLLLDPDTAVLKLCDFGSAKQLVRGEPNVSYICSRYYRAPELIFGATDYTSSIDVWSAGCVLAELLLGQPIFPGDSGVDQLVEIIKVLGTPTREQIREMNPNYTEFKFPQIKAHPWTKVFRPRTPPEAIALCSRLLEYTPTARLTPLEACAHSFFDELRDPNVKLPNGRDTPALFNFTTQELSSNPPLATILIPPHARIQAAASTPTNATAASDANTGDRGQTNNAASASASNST
Histone deacetylase 3 (Homo sapiens), sequence (O15379 whole entry, looked up): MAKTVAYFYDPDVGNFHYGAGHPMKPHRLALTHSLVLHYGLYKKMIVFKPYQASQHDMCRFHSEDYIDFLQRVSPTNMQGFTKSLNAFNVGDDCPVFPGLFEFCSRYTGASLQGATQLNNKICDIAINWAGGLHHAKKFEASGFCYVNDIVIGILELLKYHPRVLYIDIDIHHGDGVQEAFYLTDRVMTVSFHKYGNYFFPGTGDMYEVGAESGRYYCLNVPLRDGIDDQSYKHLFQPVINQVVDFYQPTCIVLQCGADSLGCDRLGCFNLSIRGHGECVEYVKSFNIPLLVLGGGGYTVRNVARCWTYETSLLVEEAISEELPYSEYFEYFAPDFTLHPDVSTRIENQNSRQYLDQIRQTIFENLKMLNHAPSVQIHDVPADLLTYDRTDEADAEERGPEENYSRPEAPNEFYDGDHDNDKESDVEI
human Ephrin type-B Receptor 2 (EphB2), EPHB2 (gene 2048), sequence (P29323 whole entry, looked up): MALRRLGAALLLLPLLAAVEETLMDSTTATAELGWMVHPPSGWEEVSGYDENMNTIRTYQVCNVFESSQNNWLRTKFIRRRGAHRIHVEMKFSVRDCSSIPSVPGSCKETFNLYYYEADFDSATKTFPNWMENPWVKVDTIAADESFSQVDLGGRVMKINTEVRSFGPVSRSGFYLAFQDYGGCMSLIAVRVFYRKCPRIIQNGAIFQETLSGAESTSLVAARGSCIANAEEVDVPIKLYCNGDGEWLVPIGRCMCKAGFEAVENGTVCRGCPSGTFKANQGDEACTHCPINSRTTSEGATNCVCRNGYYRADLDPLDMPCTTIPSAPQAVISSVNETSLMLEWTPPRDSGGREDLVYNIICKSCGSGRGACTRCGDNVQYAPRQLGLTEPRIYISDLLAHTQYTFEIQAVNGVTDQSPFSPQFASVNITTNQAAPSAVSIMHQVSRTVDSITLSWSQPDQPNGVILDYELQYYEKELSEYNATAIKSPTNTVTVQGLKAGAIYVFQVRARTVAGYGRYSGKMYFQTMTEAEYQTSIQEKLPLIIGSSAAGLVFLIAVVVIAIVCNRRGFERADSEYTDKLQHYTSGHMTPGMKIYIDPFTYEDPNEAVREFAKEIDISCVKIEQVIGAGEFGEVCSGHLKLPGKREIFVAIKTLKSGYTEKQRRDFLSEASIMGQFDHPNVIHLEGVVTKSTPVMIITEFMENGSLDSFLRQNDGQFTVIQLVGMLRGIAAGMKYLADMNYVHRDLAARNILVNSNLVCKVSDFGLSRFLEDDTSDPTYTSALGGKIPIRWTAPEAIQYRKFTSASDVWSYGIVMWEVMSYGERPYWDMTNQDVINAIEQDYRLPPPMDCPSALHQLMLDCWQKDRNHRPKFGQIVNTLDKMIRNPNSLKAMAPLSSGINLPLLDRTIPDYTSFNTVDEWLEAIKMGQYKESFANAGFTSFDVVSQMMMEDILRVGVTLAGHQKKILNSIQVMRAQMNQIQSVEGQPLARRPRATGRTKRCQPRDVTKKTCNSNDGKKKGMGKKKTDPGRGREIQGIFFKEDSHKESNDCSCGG
human LYN Proto-Oncogene, Src family Tyrosine Kinase (LynA), LYN (gene 4067), sequence (P07948 whole entry, looked up): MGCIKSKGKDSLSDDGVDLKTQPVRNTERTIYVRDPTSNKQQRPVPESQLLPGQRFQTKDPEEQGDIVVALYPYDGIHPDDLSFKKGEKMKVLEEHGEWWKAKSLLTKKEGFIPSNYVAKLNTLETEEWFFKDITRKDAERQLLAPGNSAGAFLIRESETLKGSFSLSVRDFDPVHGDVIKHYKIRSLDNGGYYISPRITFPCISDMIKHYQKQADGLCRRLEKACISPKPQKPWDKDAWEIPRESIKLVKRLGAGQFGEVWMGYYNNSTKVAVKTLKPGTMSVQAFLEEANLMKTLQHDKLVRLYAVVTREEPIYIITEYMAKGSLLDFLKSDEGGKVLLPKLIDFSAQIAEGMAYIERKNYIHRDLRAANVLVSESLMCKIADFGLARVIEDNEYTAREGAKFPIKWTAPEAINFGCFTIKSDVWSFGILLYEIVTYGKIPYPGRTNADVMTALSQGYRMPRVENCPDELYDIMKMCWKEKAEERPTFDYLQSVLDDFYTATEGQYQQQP

As to `COC(=O)N(C(=O)N1CO[C@@]2(C(=O)OC)Cc3cc(Cl)ccc3C2=N1)c1ccc(OC(F)(F)F)cc1`, in test [1], the compound was classed as inactive.
Turning to `N#Cc1c[nH]cc1-c1cccc2c1OC(F)(F)O2`, the compound was called inactive in test [2] and in test [3].
Regarding `Clc1nc(Cl)nc(Nc2ccccc2Cl)n1`, the outcome in test [2], in test [4] and in test [5] was inactive.
With `O=C1C2CC=CCC2C(=O)N1SC(Cl)(Cl)Cl` (configuration not stated), the compound was called inactive in test [6]. The AC50 was 7.99 µM (active) in test [4] and 16.7 µM (active) in test [7].
With `COP(=S)(OC)SCn1nnc2ccccc2c1=O`, the compound was called inactive in test [7].
For the compound `Cc1cnc(C2=NC(C)(C(C)C)C(=O)N2)c(C(=O)O)c1` (configuration not stated), the compound was classed as inactive in test [5].
Turning to `Nc1cnn(-c2ccccc2)c(=O)c1Cl`, in test [8], the compound was called inactive.
